# Results from PubChem BioAssay (NCATS).
# Results filed as inconclusive are left out. A call without a number means that no potency is given here. Calls of active or inactive are those of the source. Unless noted, calls come from the whole dose curve; as a rule, active = well fitted curve in the direction sought with a large enough effect; inconclusive = small, poorly fitted or top-dose-only effect, or another doubt; inactive = no such curve, though single readings can be large; an effect the other way counts as inactive or inconclusive.
# What was measured:
# [1] = P-glycoprotein substrates identified in KB-3-1 adenocarcinoma cell line, qHTS therapeutic library screen (AID 1346986); note: nearly all actives have a fitted effect of over 60% in size;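 note: potency is the fitted concentration of half-maximal effect; potency is for cytotoxicity meaning loss of cell viability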
# Method in brief: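 Counter-screen: cherry-picked hits retested in the KB pair and in HEK-293 pcDNA/MDR-19 cells ± tariquidar. Primary screen used 72 h CellTiter-Glo viability in KB-3-1 and KB-8-5-11.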
# [2] = Primary qHTS for inhibitors of nuclear receptor binding SET domain protein 2 (NSD2) in an isogenic RCH-ACV NSD2 p.E1099K mutant (9B) (AID 1645876); note: nearly all actives have a fitted effect of over 70% in size; note: potency is the fitted concentration of half-maximal effect
# [3] = Primary qHTS for inhibitors of nuclear receptor binding SET domain protein 2 (NSD2) in an RCH-ACV wild type WT cells (2C) (AID 1645877); note: nearly all actives have a fitted effect of over 70% in size; note: potency is the fitted concentration of half-maximal effect
# [4] = biological target: Glutathione peroxidase 1 (Homo sapiens) (UniProt P07203); assay: Primary qHTS Assay for Inhibitors of Recombinant Selenoprotein Glutathione Peroxidase 1 (GPX1) (AID 1845191); note: nearly all actives have a fitted effect of over 65% in size; note: potency is the fitted concentration of half-maximal effect
# Glutathione peroxidase 1 (Homo sapiens), sequence (P07203 whole entry, looked up): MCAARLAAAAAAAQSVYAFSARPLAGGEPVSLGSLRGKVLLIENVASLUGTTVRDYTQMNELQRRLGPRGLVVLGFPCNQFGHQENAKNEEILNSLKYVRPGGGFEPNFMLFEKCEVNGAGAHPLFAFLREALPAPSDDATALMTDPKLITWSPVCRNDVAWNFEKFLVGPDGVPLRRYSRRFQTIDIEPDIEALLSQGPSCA
# Method in brief: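 10 nM GPX1 + cpd, 30 min RT; start w/ 1 mM GSH, 0.5 mM cumene hydroperoxide, 0.5 mM NADPH, 100 nM GR, 0.01% BSA; buffer 50 mM Tris-HCl pH 7.5, 2 mM EDTA, 150 mM NaCl; Fl 340/450, 0 & 15 min.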
# [5] = biological target: Calcium and integrin-binding protein 1 (Homo sapiens) (UniProt Q99828); assay: Primary qHTS for Identification of Calcium Integrin Binding Protein 1 (CIB1) Competitor (AID 1508620);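 note: GST tagged CIB1 binding a fluorescein labelled alphaIIb integrin peptide tracer; top concentration of the series differs between compounds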
# Calcium and integrin-binding protein 1 (Homo sapiens), sequence (Q99828 whole entry, looked up): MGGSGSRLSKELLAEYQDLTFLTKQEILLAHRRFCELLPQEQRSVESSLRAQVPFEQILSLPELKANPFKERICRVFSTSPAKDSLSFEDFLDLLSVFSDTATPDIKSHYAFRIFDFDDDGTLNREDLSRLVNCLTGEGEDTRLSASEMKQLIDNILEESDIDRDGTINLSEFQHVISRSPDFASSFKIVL
# Method in brief: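 CIB1-GST (1 uM final) and compound incubated 15 min at room temperature before adding FITC-alphaIIb peptide tracer (100 nM final). Competition for binding read by fluorescence polarization (ex 480, em 540) after another 15 min at room temperature.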
# [6] = qHTS to identify inhibitors of the type 1 interferon - major histocompatibility complex class I in skeletal muscle: primary screen against the NCATS Mechanism Interrogation Plate v5.0 (MIPE) Libary (AID 1347411); note: nearly all actives have a fitted effect of over 65% in size
# Method in brief: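 Immortalized human C25cl48 myoblasts with HiBit knocked into endogenous HLA-B*08:01 were stimulated with 4.0 ng/ml IFN-beta and exposed to compounds (11-point 1:3 titration, top 46 uM final) for 24 hrs at 37 C; HiBiT lytic luminescence measured.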
# [7] = qHTS drug screen for cell cycle checkpoint inhibitors in PARPi-resistant BRCA-mutant ovarian cancer cell lines. (AID 1963452; calls by dose curve); conditions: PEO1/OlaR viability, CellTiter-Glo luminescence, 96 h, stronger effect = lower value
# Method in brief: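 PEO1, PEO4 and PEO1/OlaR ovarian cancer cells, 600 per well, exposed 96 h at 37C to a dilution series. Viability read by CellTiter-Glo luminescence, normalized to DMSO and empty wells; activity summarized as Z-AUC.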
# [8] = biological target: Tyrosine-protein kinase Yes (Homo sapiens) (UniProt P07947); assay: qHTS for small molecule inhibitors of Yes1 kinase: Primary Screen (AID 686947); note: potency is the fitted concentration of half-maximal effect; nearly all actives have a fitted effect of over 60% in size
# Tyrosine-protein kinase Yes (Homo sapiens), sequence (P07947 whole entry, looked up): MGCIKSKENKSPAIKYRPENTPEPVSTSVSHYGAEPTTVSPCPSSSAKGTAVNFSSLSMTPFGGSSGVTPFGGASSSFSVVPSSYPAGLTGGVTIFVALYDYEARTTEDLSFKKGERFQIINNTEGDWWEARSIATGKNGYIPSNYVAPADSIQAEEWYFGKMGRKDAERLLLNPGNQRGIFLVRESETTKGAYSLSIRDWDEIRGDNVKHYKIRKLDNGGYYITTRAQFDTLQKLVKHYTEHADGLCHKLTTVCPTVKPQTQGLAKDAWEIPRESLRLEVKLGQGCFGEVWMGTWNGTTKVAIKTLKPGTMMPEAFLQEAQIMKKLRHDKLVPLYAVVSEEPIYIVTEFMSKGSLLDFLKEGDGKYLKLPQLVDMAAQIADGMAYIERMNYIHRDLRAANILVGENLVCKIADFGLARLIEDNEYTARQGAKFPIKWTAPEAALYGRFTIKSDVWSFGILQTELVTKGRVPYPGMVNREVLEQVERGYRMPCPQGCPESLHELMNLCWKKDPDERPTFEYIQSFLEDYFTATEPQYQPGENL
# Method in brief: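 ADP-Glo luminescence readout; final 4 nM Yes1, 0.1 mM ATP, 0.3 mg/mL poly(E4Y), Tris pH 7.5, MgCl2, DTT, Brij-35. 20 min compound preincubation, 60 min reaction at RT. Normalized to DMSO wells with and without enzyme.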
# [9] = qHTS for small molecule inhibitors of Yes1 kinase: Counter Assay (AID 686950);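 note: no kinase present so only ADP-Glo detection of a fixed ADP amount is tested; luminescence from ADP-Glo reporting ADP in a fixed ATP and ADP mixture; series mostly up to about 77 µM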
# Method in brief: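 Luminescence read-out from ADP-Glo quantifies a fixed ADP amount (0.02 mM ADP with 0.08 mM ATP) after 60 min at room temperature; signal is normalized between DMSO wells with ATP/ADP and with 0.1 mM ATP alone.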
# [10] = NCATS anti-infectives library activity on HEK293 viability as a counter-qHTS vs the C. elegans viability qHTS (AID 1745854)
# Method in brief: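 HEK293 cells, 1500 per well, exposed 24 hr at 37C in 5% CO2 to compounds in a 1:5 titration, up to 41.7 uM final. Viability read as CellTiter-Glo luminescence after 10 min at room temperature.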
smiles,measurement,setting,value
COc1ccc2cc1Oc1ccc(cc1)CC1c3cc(c(OC)cc3CCN1C)Oc1c(OC)c(OC)c(OC)c3c1C(C2)N(C)CC3 (stereo not given),Potency,[1],inactive
same,Potency,[2],inactive
same,Potency,[3],inactive
same,Potency,[4],inactive
O=C1NC(=NCc2cccs2)S/C1=C/c1ccc2ncccc2c1,Potency,[1],4.11 µM (active)
same,Potency,[2],3.66 µM (active)
same,Potency,[3],2.91 µM (active)
same,Potency,[4],inactive
CC(C)(N)c1cc(C(=O)N[C@@H]2CCc3ccc(Oc4ccnc5c4CCC(=O)N5)cc3C2)cc(C(F)(F)F)c1,Potency,[1],18.4 µM (active)
same,Potency,[2],11.6 µM (active)
same,Potency,[3],14.6 µM (active)
same,Potency,[4],inactive
CCCn1cnc2c(NCc3ccc(C)s3)nc(N[C@H](CC)CO)nc21,Potency,[1],inactive
same,Potency,[4],inactive
Cc1ccc(NS(=O)(=O)c2cc3c(cc2NCCO)NC(=O)CC3)cc1C,Potency,[1],inactive
same,outcome,[5],inactive
same,Potency,[2],inactive
same,Potency,[4],inactive
CC(Sc1nc2c(cnn2-c2cccc(Cl)c2)c(=O)[nH]1)C(N)=O (stereo not given),Potency,[1],inactive
same,Potency,[2],inactive
same,Potency,[3],inactive
same,Potency,[4],inactive
O=C1NCCSc2c1sc1ccc(O)cc21,Potency,[1],6.51 µM (active)
same,Potency,[2],5.8 µM (active)
same,Potency,[3],3.66 µM (active)
same,Potency,[4],inactive
Nc1ncnc2c1ncn2[C@H]1O[C@H](CO)[C@@H](O)[C@@H]1O,Potency,[1],inactive
same,Potency,[2],39.8 µM (active)
same,Potency,[3],39.8 µM (active)
CN1CCCN(C(=O)c2cccc(-c3ccc(/C=C4\C(=O)Nc5ccc(Cl)cc54)o3)c2)CC1,Potency,[1],8.2 µM (active)
same,Potency,[2],0.231 µM (active)
same,Potency,[3],0.231 µM (active)
CN(C)CCCNc1c2ccccc2nc2c1[nH]c1ccccc12,Potency,[1],1.84 µM (active)
same,Potency,[2],1.84 µM (active)
same,Potency,[3],2.06 µM (active)
same,Potency,[4],22.7 µM (active)
Cc1cc(/C=c2/sc3nc4ccccc4n3c2=O)c(C)n1-c1ccccc1,Potency,[1],inactive
same,Potency,[6],inactive
same,Potency,[4],inactive
same,Z-AUC,[7],0.302 (inactive)
same,Z-AUC,[7]; measured here: PEO1 parental Z-AUC,0.332
same,Z-AUC,[7]; measured here: PEO4 Z-AUC,0.429
[2H]C([2H])([2H])C(OC(=O)[C@H](C)N[P@](=O)(OC[C@H]1O[C@@H](n2ccc(=O)[nH]c2=O)[C@](C)(F)[C@@H]1O)Oc1ccccc1)C([2H])([2H])[2H],Potency,[1],inactive
same,Potency,[2],inactive
same,Potency,[3],inactive
CN(c1ccc(NC(=O)Nc2ccc(OC(F)(F)F)cc2)cc1)c1ccnc(Nc2cccc(S(N)(=O)=O)c2)n1,Potency,[8],0.0823 µM (active)
same,outcome,[9],inactive
same,Potency,[1],18.4 µM (active)
same,Potency,[2],3.66 µM (active)
same,Potency,[3],1.03 µM (active)
same,Potency,[4],inactive
COc1ccc2c(c1O)OC(C)(C)c1c-2ccc2c1C(=O)N(c1ccc(C(=O)c3ccccc3)cc1)C2=O,Potency,[1],inactive
same,Potency,[4],inactive
C[C@]1(C(=O)Nc2ccc(F)nc2)CCCN1c1nc(Nc2cc(C3CC3)[nH]n2)c2cccn2n1,Potency,[1],2.06 µM (active)
same,Potency,[2],1.84 µM (active)
same,Potency,[3],0.92 µM (active)
Cc1cc(-c2nc(C(=O)Nc3cn(C4CCOCC4)nc3C(N)=O)co2)ccn1,Potency,[1],16.4 µM (active)
same,Potency,[2],9.2 µM (active)
same,Potency,[3],16.4 µM (active)
same,Potency,[4],inactive
COc1cc2ncnc(Nc3ccc(NC(=O)c4ccccc4)cc3)c2cc1OC,Potency,[1],20.6 µM (active)
same,Potency,[2],8.2 µM (active)
same,Potency,[4],inactive
CC(C)C(=O)OC[C@H]1O[C@@H](n2ccc(N)nc2=O)[C@](C)(F)[C@@H]1OC(=O)C(C)C,Potency,[1],inactive
same,Potency,[2],inactive
same,Potency,[3],inactive
same,outcome,[10],inactive
CSc1cc2c(s1)c1cnn(Cc3ccccc3F)c(=O)c1n2C,Potency,[1],inactive
same,Potency,[2],inactive
same,Potency,[3],inactive
